# Test results taken from paper PMC7862700, “An all-to-all approach to the identification of sequence-specific readers for epigenetic DNA modifications on cytosine”.
# Key:
# Test in all cases: DAPPL (digital affinity profiling via proximity ligation, sequencing); 10 mM Tris-HCl pH 7.5, 50 mM NaCl, 1 mM DTT, 4% glycerol, room temperature, 30 min; GST-TFs on glutathione beads, 16-mer random dsDNA library, 0.1% formaldehyde crosslink after washing; high values mean tight binding
# FEV = molecular target: T1, FEV (Homo sapiens, UniProt Q99581 1-238); details: protein: recombinant; tags: N-terminal GST; dsDNA, one strand shown
# T1 sequence: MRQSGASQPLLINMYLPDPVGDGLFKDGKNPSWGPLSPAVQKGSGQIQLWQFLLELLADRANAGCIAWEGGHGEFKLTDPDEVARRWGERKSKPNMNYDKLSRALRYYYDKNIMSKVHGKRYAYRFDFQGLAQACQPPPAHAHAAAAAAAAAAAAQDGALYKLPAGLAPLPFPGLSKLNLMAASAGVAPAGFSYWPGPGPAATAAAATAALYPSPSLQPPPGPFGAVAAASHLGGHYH
# In short: (§1)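 Pools of DNA-barcoded human transcription factors, expressed in yeast as GST fusions on glutathione beads and combined with a tag-only sample, were incubated with 200 nmole of a 16-mer random double-stranded DNA library. Incubation took 30 min at room temperature in Tris/NaCl/DTT/glycerol buffer and was followed by washing, 0.1% formaldehyde crosslinking, proximity ligation (BsaI/T4 ligase, 1 h, 37 °C), PCR amplification and sequencing on an Illumina NextSeq500. Binding signal is the ratio of a hexamer's read frequency for a factor to its frequency for the tag-only sample.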
# ETV5 = ETV5 (Homo sapiens, UniProt P41161 1-510); details: protein: recombinant; tags: N-terminal GST; dsDNA, one strand shown
# Sequence of ETV5 (P41161 whole entry): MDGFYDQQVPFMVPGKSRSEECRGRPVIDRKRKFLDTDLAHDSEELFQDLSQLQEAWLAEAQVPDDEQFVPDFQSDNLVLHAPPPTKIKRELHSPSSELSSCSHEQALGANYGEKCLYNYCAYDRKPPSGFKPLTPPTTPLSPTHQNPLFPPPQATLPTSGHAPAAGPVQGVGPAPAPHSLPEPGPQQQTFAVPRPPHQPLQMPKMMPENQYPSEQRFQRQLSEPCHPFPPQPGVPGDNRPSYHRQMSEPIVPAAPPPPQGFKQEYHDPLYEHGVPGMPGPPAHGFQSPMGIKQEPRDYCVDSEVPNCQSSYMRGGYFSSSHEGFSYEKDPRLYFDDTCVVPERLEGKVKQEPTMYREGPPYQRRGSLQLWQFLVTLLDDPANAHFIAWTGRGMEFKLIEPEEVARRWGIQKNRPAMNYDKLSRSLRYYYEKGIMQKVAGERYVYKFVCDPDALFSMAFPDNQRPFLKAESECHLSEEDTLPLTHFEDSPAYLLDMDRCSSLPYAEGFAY
# In short: as §1
# HSF1 = HSF1 (Homo sapiens, UniProt Q00613 1-529); details: protein: recombinant; tags: N-terminal GST; chain copies: 3; dsDNA, one strand shown
# Sequence of HSF1 (Q00613 whole entry): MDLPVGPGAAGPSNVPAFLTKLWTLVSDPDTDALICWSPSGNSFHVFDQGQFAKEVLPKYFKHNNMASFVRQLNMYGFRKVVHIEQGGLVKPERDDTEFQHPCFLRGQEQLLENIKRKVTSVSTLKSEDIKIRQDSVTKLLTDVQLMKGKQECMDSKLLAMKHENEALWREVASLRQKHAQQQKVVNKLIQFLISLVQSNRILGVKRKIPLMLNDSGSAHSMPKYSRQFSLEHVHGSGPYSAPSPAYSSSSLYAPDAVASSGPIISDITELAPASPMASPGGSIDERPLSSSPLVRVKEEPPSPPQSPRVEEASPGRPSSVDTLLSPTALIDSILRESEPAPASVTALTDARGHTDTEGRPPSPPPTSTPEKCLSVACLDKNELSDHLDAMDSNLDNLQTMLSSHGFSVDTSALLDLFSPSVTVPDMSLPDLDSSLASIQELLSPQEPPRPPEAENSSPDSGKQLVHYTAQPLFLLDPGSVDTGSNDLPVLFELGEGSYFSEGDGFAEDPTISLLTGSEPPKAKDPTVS
# In short: as §1
# SPIC = molecular target: T2, SPIC (Homo sapiens, UniProt Q8N5J4 1-248); details: protein: recombinant; tags: N-terminal GST; dsDNA, one strand shown
# T2 sequence: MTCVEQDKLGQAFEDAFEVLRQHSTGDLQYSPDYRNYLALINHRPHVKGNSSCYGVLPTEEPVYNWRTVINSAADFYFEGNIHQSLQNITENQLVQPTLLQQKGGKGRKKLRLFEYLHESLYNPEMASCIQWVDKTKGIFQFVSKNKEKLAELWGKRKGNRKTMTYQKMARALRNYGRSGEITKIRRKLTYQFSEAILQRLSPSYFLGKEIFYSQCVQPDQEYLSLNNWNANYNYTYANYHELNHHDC
# In short: as §1
# ELF4 = ELF4 (Homo sapiens, UniProt Q99607 1-663); details: protein: recombinant; tags: N-terminal GST; dsDNA, one strand shown
# Sequence of ELF4 (Q99607 whole entry): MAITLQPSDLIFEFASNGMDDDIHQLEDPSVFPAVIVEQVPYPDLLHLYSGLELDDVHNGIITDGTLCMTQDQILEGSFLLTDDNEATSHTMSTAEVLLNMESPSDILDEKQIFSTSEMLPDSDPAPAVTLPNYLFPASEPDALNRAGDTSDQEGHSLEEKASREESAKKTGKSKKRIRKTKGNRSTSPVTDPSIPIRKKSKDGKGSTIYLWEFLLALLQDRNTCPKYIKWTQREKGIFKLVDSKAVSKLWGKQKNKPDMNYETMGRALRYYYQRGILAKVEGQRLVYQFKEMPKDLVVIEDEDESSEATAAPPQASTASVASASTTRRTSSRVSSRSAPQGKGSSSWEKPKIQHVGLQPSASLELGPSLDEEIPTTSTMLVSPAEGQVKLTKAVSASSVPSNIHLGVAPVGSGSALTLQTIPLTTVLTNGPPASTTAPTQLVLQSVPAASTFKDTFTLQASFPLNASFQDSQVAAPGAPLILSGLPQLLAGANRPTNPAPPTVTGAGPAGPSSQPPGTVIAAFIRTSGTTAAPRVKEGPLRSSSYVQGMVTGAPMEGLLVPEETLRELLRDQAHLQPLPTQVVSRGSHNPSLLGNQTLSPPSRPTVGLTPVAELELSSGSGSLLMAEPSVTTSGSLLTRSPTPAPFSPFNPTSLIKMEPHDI
# In short: as §1
# ELK4 = molecular target: T3, ELK4 (Homo sapiens, UniProt P28324-2 1-405); details: protein: recombinant; tags: N-terminal GST; dsDNA, one strand shown
# T3 sequence: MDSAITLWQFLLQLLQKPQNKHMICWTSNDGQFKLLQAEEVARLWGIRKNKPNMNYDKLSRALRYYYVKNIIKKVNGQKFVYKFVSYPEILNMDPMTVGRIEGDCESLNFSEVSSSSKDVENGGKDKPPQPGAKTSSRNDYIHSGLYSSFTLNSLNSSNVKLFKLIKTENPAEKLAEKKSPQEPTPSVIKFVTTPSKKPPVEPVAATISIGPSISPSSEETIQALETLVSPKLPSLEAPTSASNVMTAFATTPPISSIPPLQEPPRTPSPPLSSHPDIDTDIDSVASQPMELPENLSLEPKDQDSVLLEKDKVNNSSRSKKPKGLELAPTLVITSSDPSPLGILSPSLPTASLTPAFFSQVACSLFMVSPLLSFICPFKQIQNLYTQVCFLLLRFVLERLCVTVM
# In short: as §1
# ETV2 = molecular target: T4, ETV2 (Homo sapiens, UniProt O00321 1-342); details: protein: recombinant; tags: N-terminal GST; dsDNA, one strand shown
# T4 sequence: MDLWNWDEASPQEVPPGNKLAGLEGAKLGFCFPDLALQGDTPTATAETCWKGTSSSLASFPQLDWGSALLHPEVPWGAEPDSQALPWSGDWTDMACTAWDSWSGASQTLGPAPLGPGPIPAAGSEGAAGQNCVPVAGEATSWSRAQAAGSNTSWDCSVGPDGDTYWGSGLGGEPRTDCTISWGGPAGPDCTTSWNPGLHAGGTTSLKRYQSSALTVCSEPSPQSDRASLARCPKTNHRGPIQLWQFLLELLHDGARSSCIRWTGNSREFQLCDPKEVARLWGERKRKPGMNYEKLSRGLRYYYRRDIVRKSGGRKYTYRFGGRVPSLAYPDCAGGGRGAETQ
# In short: as §1
# ELF3 = molecular target: T5, ELF3 (Homo sapiens, UniProt P78545 1-371); details: protein: recombinant; tags: N-terminal GST; dsDNA, one strand shown
# T5 sequence: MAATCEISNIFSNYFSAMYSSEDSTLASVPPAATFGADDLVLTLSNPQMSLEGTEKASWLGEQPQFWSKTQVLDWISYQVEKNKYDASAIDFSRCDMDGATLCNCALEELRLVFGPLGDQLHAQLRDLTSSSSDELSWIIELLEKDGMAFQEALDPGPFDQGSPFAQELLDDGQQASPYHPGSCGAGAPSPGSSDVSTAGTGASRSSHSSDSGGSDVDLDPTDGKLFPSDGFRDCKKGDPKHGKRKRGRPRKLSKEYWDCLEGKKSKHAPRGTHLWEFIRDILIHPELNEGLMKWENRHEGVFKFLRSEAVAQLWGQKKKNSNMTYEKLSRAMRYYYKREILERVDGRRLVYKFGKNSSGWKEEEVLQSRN
# In short: as §1
# CRX = CRX (Homo sapiens, UniProt O43186 1-299); details: protein: recombinant; tags: N-terminal GST; dsDNA, one strand shown
# Sequence of CRX (O43186 whole entry): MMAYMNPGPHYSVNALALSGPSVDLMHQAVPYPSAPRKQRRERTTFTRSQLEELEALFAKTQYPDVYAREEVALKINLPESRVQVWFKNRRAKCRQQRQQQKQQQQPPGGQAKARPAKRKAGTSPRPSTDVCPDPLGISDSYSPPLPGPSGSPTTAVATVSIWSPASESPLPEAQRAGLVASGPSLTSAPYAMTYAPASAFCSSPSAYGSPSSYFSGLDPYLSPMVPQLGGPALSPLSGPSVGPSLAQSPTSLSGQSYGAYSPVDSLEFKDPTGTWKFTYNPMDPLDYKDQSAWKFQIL
# In short: as §1
sequence,measurement,setting,value
CTGGCT,binding signal,FEV,"1.16 fold enrichment (6-mer frequency, TF over GST control)"
same,binding signal,ETV5,"1.13 fold enrichment (6-mer frequency, TF over GST control)"
same,binding signal,HSF1,"1.27 fold enrichment (6-mer frequency, TF over GST control)"
same,binding signal,SPIC,"1.13 fold enrichment (6-mer frequency, TF over GST control)"
same,binding signal,ELF4,"1.18 fold enrichment (6-mer frequency, TF over GST control)"
same,binding signal,ELK4,"1.42 fold enrichment (6-mer frequency, TF over GST control)"
same,binding signal,ETV2,"1.5 fold enrichment (6-mer frequency, TF over GST control)"
same,binding signal,ELF3,"1.19 fold enrichment (6-mer frequency, TF over GST control)"
same,binding signal,CRX,"1.21 fold enrichment (6-mer frequency, TF over GST control)"
